# Compounds with a hit are over-represented: about 2.5% of the library has one in this group of screens.
# MEKK3 PB1 HTS: MEKK3-MEK5 PB1 interaction, increase or decrease | hit rate 1.4% among 290,000 | bead-based flow cytometry, Alexa488-MEK5 binding to MEKK3; actives lie on both sides; 0 = blocked by unlabeled MEK5, 100 = vehicle | AID 1529 | binding response (% of control), % at 10 µM;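 active means binding response more than 3 SD above or below the average of its plate-row segment, actives on both sides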;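 further: Alexa488 bead fluorescence after subtracting the streptavidin-only scavenger bead signal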
# Target sequence (Q99759 whole entry, looked up): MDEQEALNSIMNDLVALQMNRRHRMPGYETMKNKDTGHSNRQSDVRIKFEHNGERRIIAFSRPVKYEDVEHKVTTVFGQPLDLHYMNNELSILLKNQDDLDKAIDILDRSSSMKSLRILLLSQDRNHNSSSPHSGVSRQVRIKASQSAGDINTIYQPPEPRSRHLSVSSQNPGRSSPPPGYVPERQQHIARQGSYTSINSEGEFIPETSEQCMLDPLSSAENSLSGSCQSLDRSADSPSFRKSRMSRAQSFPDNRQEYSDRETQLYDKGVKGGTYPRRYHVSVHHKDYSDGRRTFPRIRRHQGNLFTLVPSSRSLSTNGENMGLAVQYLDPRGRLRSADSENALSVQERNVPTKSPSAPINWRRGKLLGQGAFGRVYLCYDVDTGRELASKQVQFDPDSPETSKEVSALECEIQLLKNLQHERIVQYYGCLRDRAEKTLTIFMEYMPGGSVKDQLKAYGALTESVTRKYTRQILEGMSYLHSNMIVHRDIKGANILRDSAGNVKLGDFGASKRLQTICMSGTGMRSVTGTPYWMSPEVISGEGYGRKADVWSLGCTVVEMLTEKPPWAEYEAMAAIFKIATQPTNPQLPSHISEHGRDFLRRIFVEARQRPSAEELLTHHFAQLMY
# GRK2 aptamer HTS: blocks RNA aptamer binding to human GRK2. P25098. bead flow cytometry, FAM-aptamer displacement from GRK2. inhibition of aptamer binding, % at 10 µM. hit rate 0.59% among 330,000. AID 488847;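 active means inhibition of aptamer binding above 40%, roughly 3 SD of noise, on plates passing a quality check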;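 further: median bead fluorescence of bound FAM aptamer so fluorescent compounds give negative values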
# MEKK2wt PB1 HTS: raises or lowers MEK5 binding to wildtype human MEKK2 PB1 domain | binding response (% of control), % at 10 µM | hit rate 1.1% among 290,000 | bead flow cytometry, Alexa488-MEK5 binding to MEKK2 WT; actives lie on both sides | Q9Y2U5; in the data active means binding response below about 67% or above about 130%
# MEKK2 mut-MEK5: signal of MEK5 binding to mutant human MEKK2 PB1 domain. bead flow cytometry, Alexa488-MEK5 binding to MEKK2 mutant. percent response, % at 10 µM. hit rate 0.35% among 290,000; in the data active means percent response above about 24%, passing the limit was not always enough
# MEKK2wt confirm: raises or lowers MEK5 binding to wildtype human MEKK2, retest; shares compounds with MEKK3 PB1 HTS; bead flow cytometry, Alexa488-MEK5 binding to MEKK2 WT; actives lie on both sides; binding response (% of control), % at 10 µM; hit rate 2.4% among 5,900; AID 1892; in the data active means binding response below about 16% or above about 210%; inactive means in between
# MEKK2mut-MEK5: signal of MEK5 binding to mutant human MEKK2, retest | shares compounds with MEKK3 PB1 HTS | bead flow cytometry, Alexa488-MEK5 binding to MEKK2 mutant | percent response, % at 10 µM | hit rate 2% among 5,900 | AID 1893; in the data active means percent response mostly above about 71%, no sharp cut-off; inactive means mostly below about 38%;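 further: higher means compound restores mutant binding toward wildtype level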
# MEKK3-MEK5 inh: MEKK3-MEK5 PB1 inhibition, single concentration confirmation; bead flow cytometry, Alexa488-MEK5 binding to MEKK3; hits give low values; shares compounds with MEKK3 PB1 HTS; hit rate 1.8% among 5,900; binding response (% of control), % at 10 µM; AID 1894;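 active means binding response below 72% of control, or above a set upper limit, though filed actives all read lower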;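 further: 100% = DMSO only wells and 0% = binding blocked by excess unlabeled MEK5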
# Numbers without * were called inactive; . = no result given; [ ] = remark or other dose.
SMILES,MEKK3 PB1 HTS,GRK2 aptamer HTS,MEKK2wt PB1 HTS,MEKK2 mut-MEK5,MEKK2wt confirm,MEKK2mut-MEK5,MEKK3-MEK5 inh
CNC[C@H](Cc1ccccc1)NC[C@@H](Cc1cccc2ccccc12)NCCc1ccc(C)cc1,121,0,364*,120*,255*,100*,116
COc1ccc2cnnc(SCC(=O)Nc3ccc(C(=O)O)cc3)c2c1OC,143*,1,111,0,100,-1,102
CCOC(=O)C1CCCN(S(=O)(=O)c2ccc3c(c2)N(C(C)=O)CCO3)C1 (stereo not drawn),100,0,102,7,.,.,.
COC(=O)CN1C(=O)N/C(=C/c2ccccc2OC)C1=O,131*,3,116,1,104,0,108
CS(=O)(=O)N(CC(=O)N1CCc2ccccc2C1)c1ccccc1F,.,3,.,.,.,.,.
Cc1noc(C)c1NC(=O)N(C)C[C@@H]1Oc2c(NC(=O)c3ccncc3)cccc2C(=O)N([C@H](C)CO)C[C@@H]1C,.,4,.,.,.,.,.
O=C(NC1=NCCS1)c1ccc(Cl)c(S(=O)(=O)N2CCOCC2)c1,.,3,.,.,.,.,.
COc1cccc(CN2CCSCC2)c1OC,101,0,104,4,.,.,.
CCNc1ccc2noc3c2c1C(=O)c1ccccc1-3,32*[inhibitor],0,30*[inhibitor],1,52,-14,56*
O=C(N/N=C\C=C\c1ccc2c(c1)OCO2)c1cccnc1,135*,0,109,1,103,0,101
N#Cc1ccc(NC(=O)C2=COCCO2)cc1,.,1,.,.,.,.,.
COc1ccc(-c2csc(N(CCCN(C)C)C(=O)c3ccccc3C)n2)cc1,107,0,143*,16,149,23,107
NC1=NC(=O)/C(=C/c2cn(CCC(=O)O)nc2-c2ccc(F)cc2)S1,129*,0,111,1,98,-2,100
N#CCc1ccc(Oc2ccc([N+](=O)[O-])cn2)cc1,48*[inhibitor],2,52,-19,106,7,106
CNC(=O)N(C1=NCCCCC1)c1ccc(Br)cc1,129*,8,103,0,107,7,107
CCN(CC)c1ccc2cc(C(=O)Nc3ccccn3)c(=O)oc2c1,93,6,58*[inhibitor],-4,66,-17,92
CCOc1ccc(/C=N/NC(=O)Cc2cccs2)cc1,100,1,99,2,.,.,.
Cc1ccc(NC(=O)NCC2CCN(Cc3cccc(Cl)c3)CC2)cc1Cl,109,0,182*,36,167,47,109
CC1=C(C(N)=O)C(c2ccc(Br)cc2)n2nc(CCCO)nc2N1 (stereo not drawn),72,0,44*[inhibitor],-11,107,4,103
Nc1nnn(CC(=O)N/N=C/c2ccncc2)n1,130*,0,120,25,103,-6,101
CCCCCCCCCCCCCCCC[n+]1cccc2ccccc21,133*,0,157*,9,252*,165*,112
C=CCn1c(SCC(=O)NC2CCCCC2)nnc1-c1sc(N)nc1C,3.0*[inhibitor],0,3.0*[inhibitor],-13,97,2,104
Cc1c(C#N)c(N=CN(C)C)c(C(=O)c2ccc(Br)cc2)n1-c1ccccc1,103,0,69*[inhibitor],2,96,-1,102
O=C(c1cccc(Cl)c1)N1CCCC(C(=O)N2CCN(c3ccccc3)CC2)C1 (stereo not drawn),95,1,105,2,.,.,.
CN1CCN(c2nc(-c3ccccc3)c3cc(Cl)ccc3n2)CC1,102,0,131,6,.,.,.
CCN(CC(=O)Nc1c(F)cccc1F)C(=O)c1ccc2ccccc2n1,.,0,.,.,.,.,.
COc1ccc(NC(=O)CN2CCC(NC(=O)C3CCCCC3)CC2)cc1,105,0,106,3,.,.,.
Cc1cccc(NC(=O)CSc2ccc(-c3ccco3)nn2)c1,129*,1,102,0,108,6,107

# Screening data: PubChem BioAssay, NMMLSC
